Experimental data published in PubChem BioAssay (EPA / NIEHS).
Inconclusive results are not listed. Activity calls are given as the source filed them. The calls were made as follows: active = hit-call score of the fitted dose curve at least 0.9, where 1 is the maximum; inconclusive = response in the unintended direction; inactive = score below 0.9.

Assays:
[1] = molecular target: bovine Gamma-Aminobutyric Acid Type A Receptor BDZ, alpha 5 site (GABARa5), GABRA5 (gene 523515) (UniProt Q08E50); assay: NVS_LGIC_bGABARa5: NovaScreen (NVS) Ligand-Gated Ion Channel Assay for bovine Gamma-Aminobutyric Acid Type A Receptor BDZ, alpha 5 site (GABARa5) (AID 2283323)
Outline: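 Tested first in duplicate at a single 25 uM, with hits re-run in concentration series to a 50 uM maximum. Bovine hippocampal membranes; specific radioligand displacement measured by filter scintillation counting 1 hr post-dose.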

[2] = molecular target: human Serotonin, 5-Hydroxytryptamine Receptor 3 (5HT3), HTR3A (gene 3359) (UniProt P46098); assay: NVS_LGIC_h5HT3: NovaScreen (NVS) Ligand-Gated Ion Channel Assay for human Serotonin, 5-Hydroxytryptamine Receptor 3 (5HT3) (AID 2283325)
Method: NVS_LGIC_h5HT3 is a biochemical, single-readout assay that uses extracted gene-proteins from HEK293 in a cell-free assay. Measurements were taken 1 hour after chemical dosing in a 96-well plate.NVS_LGIC_h5HT3 is one of one assay component(s) measured or calculated from the NVS_LGIC_h5HT3 assay. It is designed to make measurements of radioligand binding, a form of binding reporter, as detected with scintillation counting signals by Filter-based radiodetection technology.Data from the assay component NVS_LGIC_h5HT3 was analyzed into 1 assay endpoint. This assay endpoint, NVS_LGIC_h5HT3, was analyzed in the positive analysis fitting direction relative to DMSO as the negative control and baseline of activity. […] Furthermore, this assay endpoint can be referred to as a primary readout, because the performed assay has only produced 1 assay endpoint. […]
Binding assays used specific radioligands (tritiated, iodinated) with non-radioactive competitive displacement ligands in agonist or antagonist protocols (as indicated) and various reference compounds and inhibitors to titrate specific binding to receptors and transporters. Most enzyme assays (CYPs, kinases, phosphatases, proteases, HDACs) used recombinant protein and specific substrates (fluorescence mostly, some colorimetric and radioactive) and inhibitors, followed by a biochemical separation of substrate and product. […]

[3] = NVS_IC_rCaDHPRCh_L: NovaScreen (NVS) Ion Channel Assay for rat Calcium Channel, Type L, Dihydropyridine Site (CaDHPRCh_L) (AID 2283320)
Outline: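 Rat cortex membrane preparation; dihydropyridine-site radioligand displacement read 1 h post-dose by filtration and scintillation. Primary single-point screen 25 uM in duplicate, then concentration series to 50 uM maximum; DMSO as negative control.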

[4] = molecular target: Sodium channel protein type 1 subunit alpha (Rattus norvegicus) (UniProt P04774); assay: NVS_IC_rNaCh_site2: NovaScreen (NVS) Ion Channel Assay for rat Sodium Channel, Site 2 (NaCh) (AID 2283322);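 also: hit means loss of radioligand binding signal relative to DMSO so AC50 marks displacement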
Method: (§1) NVS_IC_rNaCh_site2 is a biochemical, single-readout assay that uses extracted gene-proteins from Rat forebrain membranes in a tissue-based cell-free assay. Measurements were taken 1 hour after chemical dosing in a 48-well plate.NVS_IC_rNaCh_site2 is one of one assay component(s) measured or calculated from the NVS_IC_rNaCh_site2 assay. It is designed to make measurements of radioligand binding, a form of binding reporter, as detected with scintillation counting signals by Filter-based radiodetection technology.Data from the assay component NVS_IC_rNaCh_site2 was analyzed into 1 assay endpoint. This assay endpoint, NVS_IC_rNaCh_site2, was analyzed in the positive analysis fitting direction relative to DMSO as the negative control and baseline of activity. Using a type of binding reporter, loss-of-signal activity can be used to understand changes in the binding as they relate to the gene Scn1a. Furthermore, this assay endpoint can be referred to as a primary readout, because the performed assay has only produced 1 assay endpoint. To generalize the intended target to other relatable targets, this assay endpoint is annotated to the ion channel intended target family, where the subfamily is sodium channel.
Binding assays used specific radioligands (tritiated, iodinated) with non-radioactive competitive displacement ligands in agonist or antagonist protocols (as indicated) and various reference compounds and inhibitors to titrate specific binding to receptors and transporters. Most enzyme assays (CYPs, kinases, phosphatases, proteases, HDACs) used recombinant protein and specific substrates (fluorescence mostly, some colorimetric and radioactive) and inhibitors, followed by a biochemical separation of substrate and product. All assays for the biochemical HTS were initially run in duplicate at a single concentration (10 uM for CYP450 assays and 25 uM for all others). […] Each assay was run with positive and negative controls, and concurrent controls on every plate. The follow-up (secondary) screen tested active chemical-pairs in concentration series, as well as a few additional assays not tested in the primary screen, some selected negative inactives, and several cases re-run in the concentration series for confirmatory purposes.

NCBI gene 24521 = assay: NVS_IC_rKATPCh: NovaScreen (NVS) Ion Channel Assay for rat Potassium Channel, ATP-Sensitive (KATPCh) (AID 2283319)
Outline: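 Primary duplicate screen at 25 uM, then singleton concentration series to 50 uM maximum, in a rat cortex membrane radioligand displacement assay. Binding measured by filtration and scintillation 2 h post-dose; DMSO baseline.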

[5] = molecular target: rat Opioid Receptor, Non-selective Binding, Oprm1 (gene 25601) (UniProt P33535); assay: NVS_GPCR_rOpiate_NonSelective: NovaScreen (NVS) G Protein-Coupled Receptor Assay for rat Opioid Receptor, Non-selective Binding (AID 2283318)
Outline: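 Filter-based radioligand displacement using rat forebrain membrane preparations, measured 1.5 h post-dosing. Single-concentration duplicate screen at 25 uM, follow-up in concentration series; activity taken as signal loss relative to DMSO.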

[6] = molecular target: rat Glutamate, NMDA Agonist Site (GluNMDA), Grin1 (gene 24408) (UniProt P35439); assay: NVS_LGIC_rGluNMDA_Agonist: NovaScreen (NVS) Ligand-Gated Ion Channel Assay for rat Glutamate, NMDA Agonist Site (GluNMDA) (AID 2283327)
Outline: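 Radioligand displacement at the agonist site on rat forebrain membrane preparations, read by filter scintillation after 1 h. Chemicals were first run at 25 uM in duplicate; those passing threshold were titrated to a 50 uM maximum.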

[7] = molecular target: rat Glutamate, AMPA Site (AMPA), Gria1 (gene 50592) (UniProt P19490); assay: NVS_LGIC_rAMPA: NovaScreen (NVS) Ligand-Gated Ion Channel Assay for rat Glutamate, AMPA Site (AMPA) (AID 2283324)
Method: as §1, with “NVS_LGIC_rAMPA” for “NVS_IC_rNaCh_site2”, “plate.NVS_LGIC_rAMPA” for “plate.NVS_IC_rNaCh_site2”, “NVS_LGIC_rAMPA,” for “NVS_IC_rNaCh_site2,”, “Gria1.” for “Scn1a.”, “ligand-gated ion” for “sodium”
Binding assays used specific radioligands (tritiated, iodinated) with non-radioactive competitive displacement ligands in agonist or antagonist protocols (as indicated) and various reference compounds and inhibitors to titrate specific binding to receptors and transporters. Most enzyme assays (CYPs, kinases, phosphatases, proteases, HDACs) used recombinant protein and specific substrates (fluorescence mostly, some colorimetric and radioactive) and inhibitors, followed by a biochemical separation of substrate and product. All assays for the biochemical HTS were initially run in duplicate at a single concentration (10 uM for CYP450 assays and 25 uM for all others). Assay-chemical combinations meeting a pre-defined threshold (e.g., 30% inhibition and other criteria defined below) were then run in singleton concentration-response format with maximum concentration of 20 uM for CYPs and 50 uM for all others. Each assay was run with positive and negative controls, and concurrent controls on every plate. The follow-up (secondary) screen tested active chemical-pairs in concentration series, as well as a few additional assays not tested in the primary screen, some selected negative inactives, and several cases re-run in the concentration series for confirmatory purposes.

[8] = molecular target: Voltage-dependent N-type calcium channel subunit alpha-1B (Rattus norvegicus) (UniProt Q02294); assay: NVS_IC_rCaChN: NovaScreen (NVS) Ion Channel Assay for rat Calcium Channel, Type N (CaChN) (AID 2283317)

Sequence of rat Glutamate, AMPA Site (AMPA), Gria1 (gene 50592) (P19490 whole entry, looked up): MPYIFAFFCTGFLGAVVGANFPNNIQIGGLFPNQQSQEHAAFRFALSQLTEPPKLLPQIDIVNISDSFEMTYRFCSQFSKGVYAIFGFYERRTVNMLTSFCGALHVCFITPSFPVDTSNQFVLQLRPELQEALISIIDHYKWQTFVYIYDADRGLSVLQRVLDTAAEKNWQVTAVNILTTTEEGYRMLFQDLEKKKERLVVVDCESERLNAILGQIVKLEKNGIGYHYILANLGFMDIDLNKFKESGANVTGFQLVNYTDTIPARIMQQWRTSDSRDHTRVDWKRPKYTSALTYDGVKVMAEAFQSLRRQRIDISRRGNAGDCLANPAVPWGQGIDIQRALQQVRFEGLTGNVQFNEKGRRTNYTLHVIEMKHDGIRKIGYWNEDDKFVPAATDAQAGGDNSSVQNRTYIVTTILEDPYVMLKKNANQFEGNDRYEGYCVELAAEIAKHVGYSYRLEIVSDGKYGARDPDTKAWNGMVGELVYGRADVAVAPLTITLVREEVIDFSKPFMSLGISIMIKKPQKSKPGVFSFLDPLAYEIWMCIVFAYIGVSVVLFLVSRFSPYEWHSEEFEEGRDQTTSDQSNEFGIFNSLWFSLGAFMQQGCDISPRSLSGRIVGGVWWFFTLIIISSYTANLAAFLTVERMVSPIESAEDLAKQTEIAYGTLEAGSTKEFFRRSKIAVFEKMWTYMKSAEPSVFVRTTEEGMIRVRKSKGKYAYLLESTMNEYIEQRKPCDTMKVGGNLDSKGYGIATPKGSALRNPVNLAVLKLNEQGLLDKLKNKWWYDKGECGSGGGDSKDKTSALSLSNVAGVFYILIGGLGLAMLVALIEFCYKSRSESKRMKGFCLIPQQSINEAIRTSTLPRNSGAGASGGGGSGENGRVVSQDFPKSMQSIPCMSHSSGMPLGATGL
Sequence of bovine Gamma-Aminobutyric Acid Type A Receptor BDZ, alpha 5 site (GABARa5), GABRA5 (gene 523515) (Q08E50 whole entry, looked up): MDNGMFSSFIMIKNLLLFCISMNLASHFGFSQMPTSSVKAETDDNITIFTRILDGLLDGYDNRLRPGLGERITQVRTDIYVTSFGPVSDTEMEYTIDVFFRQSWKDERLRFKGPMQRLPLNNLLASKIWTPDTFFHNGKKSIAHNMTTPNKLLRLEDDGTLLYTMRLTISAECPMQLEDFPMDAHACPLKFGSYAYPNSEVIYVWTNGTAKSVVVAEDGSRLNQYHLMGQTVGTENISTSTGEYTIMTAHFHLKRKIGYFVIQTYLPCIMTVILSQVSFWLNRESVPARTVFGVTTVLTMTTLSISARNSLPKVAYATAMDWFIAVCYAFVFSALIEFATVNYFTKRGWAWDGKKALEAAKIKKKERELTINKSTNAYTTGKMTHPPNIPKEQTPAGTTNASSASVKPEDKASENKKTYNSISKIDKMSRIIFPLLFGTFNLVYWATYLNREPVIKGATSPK
Sequence of rat Opioid Receptor, Non-selective Binding, Oprm1 (gene 25601) (P33535 whole entry, looked up): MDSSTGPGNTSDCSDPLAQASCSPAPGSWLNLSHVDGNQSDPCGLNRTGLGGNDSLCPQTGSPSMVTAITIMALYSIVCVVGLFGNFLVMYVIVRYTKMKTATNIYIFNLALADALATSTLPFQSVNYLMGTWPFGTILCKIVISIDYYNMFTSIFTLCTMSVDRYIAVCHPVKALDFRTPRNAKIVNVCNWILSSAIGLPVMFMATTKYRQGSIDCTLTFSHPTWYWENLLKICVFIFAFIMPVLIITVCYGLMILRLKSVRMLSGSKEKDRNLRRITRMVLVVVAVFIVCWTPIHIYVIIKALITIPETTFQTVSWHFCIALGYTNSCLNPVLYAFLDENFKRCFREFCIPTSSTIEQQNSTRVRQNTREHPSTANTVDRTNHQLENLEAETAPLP
Sequence of human Serotonin, 5-Hydroxytryptamine Receptor 3 (5HT3), HTR3A (gene 3359) (P46098 whole entry, looked up): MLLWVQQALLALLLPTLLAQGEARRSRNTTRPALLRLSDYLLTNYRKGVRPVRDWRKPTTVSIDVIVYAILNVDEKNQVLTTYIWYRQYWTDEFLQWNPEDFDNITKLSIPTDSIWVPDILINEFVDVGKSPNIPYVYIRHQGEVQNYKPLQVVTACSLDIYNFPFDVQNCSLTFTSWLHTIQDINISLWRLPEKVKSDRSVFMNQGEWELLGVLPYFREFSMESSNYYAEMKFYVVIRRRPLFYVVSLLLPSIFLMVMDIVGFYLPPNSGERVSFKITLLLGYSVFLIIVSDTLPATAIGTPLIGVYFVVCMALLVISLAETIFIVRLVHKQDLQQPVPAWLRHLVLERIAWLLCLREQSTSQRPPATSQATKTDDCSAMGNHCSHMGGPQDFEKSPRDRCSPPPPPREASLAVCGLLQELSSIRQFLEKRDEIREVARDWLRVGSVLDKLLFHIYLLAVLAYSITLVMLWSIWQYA

Question: Which outcome [1] does the source give for O=[N+]([O-])c1cc(C(F)(F)F)c(Cl)c([N+](=O)[O-])c1Nc1ncc(C(F)(F)F)cc1Cl here?
Answer: The outcome was “inactive”.

Question: Which outcome [2] does the source give for C#CCC1=C(C)C(OC(=O)C2C(C=C(C)C)C2(C)C)CC1=O (configuration not stated) here?
Answer: The outcome was “inactive”.

Question: Which AC50 [3] does the source give for FC(F)C(F)(F)OCC(Cn1cncn1)c1ccc(Cl)cc1Cl (configuration not stated) here?
Answer: The AC50 was 12.6 µM (active).

Question: And the AC50 [4]?
Answer: The AC50 was 25 µM (active).

Question: Which outcome (NCBI gene 24521) does the source give for Nc1nc(N)nc(NC2CC2)n1 here?
Answer: Its outcome is “inactive”.

Question: Which AC50 [4] does the source give for Cc1cc(C2CC2)nc(Nc2ccccc2)n1 here?
Answer: Its AC50 is 9.68 µM (active).

Question: What does the source list for CCc1cccc(CC)c1N(COC)C(=O)CCl?
Answer: outcome [5]: inactive; outcome [6]: inactive

Question: Which outcome [5] does the source give for CC(C)=CC1C(C(=O)OCN2C(=O)C3=C(CCCC3)C2=O)C1(C)C (configuration not stated) here?
Answer: Its outcome is “inactive”.

Question: What about the AC50 [3] of the same molecule?
Answer: The AC50 was 38.2 µM (active).

Question: What about the outcome [7] of the same molecule?
Answer: The outcome was “inactive”.

Question: Which AC50 [4] does the source give for CSc1nc(NC(C)C)nc(NC(C)C)n1 here?
Answer: The AC50 was 11.9 µM (active).

Question: For S=C1NCCN1, which outcome [7] is on record?
Answer: The outcome was “inactive”.

Question: With CN(C)[C@@H]1C(=O)C(C(N)=O)=C(O)[C@@]2(O)C(=O)C3=C(O)c4c(O)cccc4[C@@](C)(O)[C@H]3[C@H](O)[C@@H]12 as the molecule, how does the outcome [7] read?
Answer: The outcome was “inactive”.

Question: For C[Si](Cn1cncn1)(c1ccc(F)cc1)c1ccc(F)cc1, which outcome [5] is on record?
Answer: Its outcome is “inactive”.

Question: And the AC50 [3]?
Answer: Its AC50 is 25.7 µM (active).

Question: And the AC50 [4]?
Answer: The AC50 was 18.1 µM (active).

Question: With CCOC(=O)CC(SP(=O)(OC)OC)C(=O)OCC (configuration not stated) as the molecule, how does the outcome [5] read?
Answer: The outcome was “inactive”.

Question: For CN(C)C(=O)Nc1cccc(C(F)(F)F)c1, which AC50 (NCBI gene 24521) is on record?
Answer: The AC50 was 10.9 µM (active).

Question: For CC1=NNC(=O)N(/N=C/c2cccnc2)C1, which outcome (NCBI gene 24521) is on record?
Answer: The outcome was “inactive”.

Question: And the outcome [1]?
Answer: Its outcome is “inactive”.

Question: With CC[C@H](C)[C@H]1O[C@]2(C=C[C@@H]1C)C[C@@H]1C[C@@H](C/C=C(\C)[C@@H](O[C@H]3C[C@H](OC)[C@@H](O[C@H]4C[C@H](OC)[C@@H](NC)[C@H](C)O4)[C@H](C)O3)[C@@H](C)/C=C/C=C3\CO[C@@H]4[C@H](O)C(C)=C[C@@H](C(=O)O1)[C@]34O)O2 as the molecule, how does the outcome [8] read?
Answer: The outcome was “inactive”.

Question: What about the outcome [5] of the same molecule?
Answer: Its outcome is “inactive”.

Question: And the AC50 [3]?
Answer: The AC50 was 4.83 µM (active).

Question: And the AC50 [4]?
Answer: Its AC50 is 16.6 µM (active).

Question: What about the AC50 [1] of the same molecule?
Answer: The AC50 was 1.56 µM (active).

Question: What about the AC50 [6] of the same molecule?
Answer: The AC50 was 16.4 µM (active).
